# High-throughput results deposited in PubChem BioAssay by National Center for Advancing Translational Sciences (NCATS).
# Most compounds without a hit are left out; they make up all but 1.4% or so of the library.
# Vaccinia mCherry = inhibitors of vaccinia virus infection (mCherry reporter signal). Vaccinia virus mCherry reporter infection, fluorescence. Potency, µM (highest dose often 36.5 µM), most hits filed as inhibitors. 0.63% of 310,000 active; calls by dose curve; tested in A549 cells; also: nearly all actives have a fitted effect of over 35% in size
# AmpC detergent = AmpC beta-lactamase inhibition with detergent present; P00811; AmpC hydrolysis of nitrocefin, absorbance 480 nm, 0.01% Triton; Potency, µM (series often up to 114 µM), hits mostly inhibitors; 0.041% of 370,000 active; also: nearly all actives have a fitted effect of over 25% in size
# Target sequence (P00811 whole entry, looked up): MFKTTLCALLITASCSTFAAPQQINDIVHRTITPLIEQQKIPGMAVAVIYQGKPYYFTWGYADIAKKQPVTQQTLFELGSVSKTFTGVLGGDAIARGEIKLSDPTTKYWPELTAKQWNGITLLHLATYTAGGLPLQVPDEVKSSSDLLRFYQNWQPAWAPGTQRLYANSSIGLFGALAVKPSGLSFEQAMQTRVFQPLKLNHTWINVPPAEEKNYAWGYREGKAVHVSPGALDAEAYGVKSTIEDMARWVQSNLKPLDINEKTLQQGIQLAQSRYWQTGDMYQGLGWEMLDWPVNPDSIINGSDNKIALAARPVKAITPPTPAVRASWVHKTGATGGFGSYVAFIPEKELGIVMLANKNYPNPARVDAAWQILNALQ
#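 20 mM phosphate pH 7.0 + 0.01% (detergent screen) or 0.0001% Triton X-100; 5.3 nM AmpC reagent; cpd preinc 15 min RT; nitrocefin (800 uM stock) to start; A480 q20 s × 4 min; Activity was normalised to no-enzyme and no-compound control wells.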
# AMA1-RON2 inh = disrupts binding of P. falciparum AMA1 to RON2. AlphaScreen AMA1-biotinylated RON2 peptide binding. Potency, µM (top dose mostly 58.2 µM), most hits filed as inhibitors. 0.2% of 360,000 active. AID 720542; also: nearly all actives have a fitted effect of over 45% in size
#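 AMA1 (3D7) with his tag at 25 nM final met compounds first, then biotinylated RON2 peptide at 25 nM; detection used donor plus acceptor beads, 10 µg/mL apiece, read by AlphaScreen after 30 min at room temperature.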
# SARS PLpro yeast = SARS-CoV PLP inhibition in yeast. AID 485353. 0.19% of 330,000 active. Potency, µM (series often up to 32.9 µM), actives largely listed as activators. S. cerevisiae expressing SARS-CoV PLpro, growth rescue; calls by dose curve; also: nearly all actives have a fitted effect of over 55% in size
# VACV Venus inh = vaccinia inhibition (Venus reporter). Potency, µM (series often up to 36.5 µM), actives largely listed as inhibitors. Vaccinia virus Venus reporter expression, fluorescence. AID 720580. 0.46% of 330,000 active; calls by dose curve; tested in A549 cells; also: nearly all actives have a fitted effect of over 30% in size
# AmpC no deterg = AmpC beta-lactamase inhibition without detergent; P00811; AmpC nitrocefin hydrolysis, absorbance 480 nm, 0.0001% Triton; Potency, µM (series often up to 57.1 µM), actives largely listed as inhibitors; 0.52% of 330,000 active; also: nearly all actives have a fitted effect of over 20% in size
#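 AmpC (5.3 nM in the dispensed reagent) in 20 mM phosphate pH 7.0 with 0.01% (detergent screen) or 0.0001% Triton X-100 was preincubated with compounds for 15 min at room temperature. Nitrocefin was then added from an 800 uM solution, and hydrolysis was followed at 480 nm.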
# Numbers stand for hits; 0 = inactive; ? = inconclusive; - = not tested or not shown; [ ] = dose if it differs, or a comment. Unless noted, calls follow the shape of the dose curve; as a rule, active = well fitted curve in the direction sought with a large enough effect; inconclusive = small, poorly fitted or top-dose-only effect, or another doubt; inactive = no such curve, though single readings can be large; an effect the other way counts as inactive or inconclusive.
SMILES,Vaccinia mCherry,AmpC detergent,AMA1-RON2 inh,SARS PLpro yeast,VACV Venus inh,AmpC no deterg
O=C(Cn1c(=O)oc2cc(S(=O)(=O)N3CCCCCC3)ccc21)Nc1ccc(F)cc1F,0,0,-,-,0,-
Nc1nc(F)nc2c1ncn2[C@@H]1O[C@H](CO)[C@@H](O)[C@@H]1O,3.2µM,?,0,0,7.1µM,0
CCN(Cc1ccncc1)Cc1ccc2c(c1)CN(C(=O)c1ccccc1)CCO2,0,-,-,-,0,-
c1ccc(COc2ccc(Nc3ncnc4nc[nH]c34)cc2)cc1,7.1µM,?,0,0,0,0
COc1cc(CN2CCC3(CC2)CC3C(=O)Nc2ccc3sc(C)nc3c2)ccc1F (stereo not drawn),0,-,-,-,0,-
COc1ccc2c(c1)c(=O)c(C(=O)c1ccc(C)cc1)cn2CC(=O)Nc1ccc(F)cc1,?,?,0,0,?,18µM
CCN(CC)c1ccc(/C=N/NC(=O)c2nnn(-c3nonc3N)c2C(C)C)c(O)c1,2.5µM,0,0,?,?,0
Cc1ccc(NC(=O)C2CCCN(c3nnc(C)c4c(C)n(-c5ccccc5)nc34)C2)cc1Cl (stereo not drawn),?,0,-,-,11µM,-
CCCCCCCCCCCCCCC[C@@H](O)[C@H](CO)NC(=O)CCCCCCC,0[3.33 µM],-,-,-,0[3.33 µM],-
O=Cc1cn(Cc2ccc(F)cc2)c2ccccc12,0,?,0,0,0,0
Cc1ccc(NC(=S)NC(=O)C2CCC2)cc1C,0,?,0,0,0,0
O=C(N/N=C(\Cc1ncc[nH]1)c1ccccc1)c1ccncc1,10µM,0,0,0,?,0
CCc1noc(C)c1C(=O)N1CCOc2ccc(CN3CCN(c4ccccn4)CC3)cc2C1,0,-,-,-,0,-
c1coc(C2Nc3ccccc3-c3nc4ccccc4n32)c1 (stereo not drawn),?,0,0,0,?,35µM
O=c1c(-c2cc(-c3ccc(F)cc3)nc3c2COc2ccc(Cl)cc2-3)coc2ccc(F)cc12,0[7.34 µM],0,-,-,0[7.34 µM],-
COc1cccc(C2(CC(=O)N3CCC(c4nc5ccc(F)cc5[nH]4)CC3)CC(=O)N(C)C2=O)c1 (stereo not drawn),0,-,-,-,0,-
Cc1ccnc(NS(=O)(=O)c2ccc(NC(=O)C3CCCCC3)cc2)n1,0,0,0,0,0,0
COc1ccccc1NC(=S)N(CCc1c(C)[nH]c2ccccc12)Cc1cccs1,?,?,0,0,?,40µM
Cc1cc(C)nc(NS(=O)(=O)c2ccc(NC(=S)NC(=O)C3CCCC3)cc2)n1,?,?,0,0,10µM,0
Cc1ccc(NC(=O)c2cc(C)n(-c3ccccc3)c2C)cc1,0,0,0[11.6 µM],0,0,0
CCOc1ccc(N2C(=O)/C(=C\c3cccs3)C(=O)NC2=S)cc1,0,0,0,0,0,0
O=C(NCCc1ccccn1)C1CC12CCN(C(=O)c1ccc(F)cc1Cl)CC2 (stereo not drawn),0,-,-,-,0,-
S=C(NCCCc1cnc[nH]1)NCCCN(Cc1ccc(Cl)cc1)c1ncc(Br)cn1,0,-,-,-,?,-
C[n+]1c(/C=C/c2ccc(N)cc2)sc2ccccc21,0,-,-,-,0,-
COc1cc(=O)n2c(c1C(=O)N(C)Cc1cscn1)CCN(C(=O)c1ccc(C)c(C)c1)CC2,0,-,-,-,0,-
SMILES,Vaccinia mCherry,AmpC detergent,AMA1-RON2 inh,SARS PLpro yeast,VACV Venus inh,AmpC no deterg
Cc1ccc(-n2nc3c(N4CCC(C(=O)NCc5ccccc5C)CC4)nnc(C)c3c2C)cc1,-,0,0,0,-,0
COc1ccc(/C=N/NC(=O)c2ccccc2O)cc1Cn1cc([N+](=O)[O-])cn1,0,0,0,0,0,6.3µM
COc1ccc2ccccc2c1/C=N/N1C(=O)CSC1=S,0,0,0,0,0,16µM
CN(C)c1ccc(C=c2c3ccccc3n3c2c2c([n+]3C)CCCC2)cc1,3.2µM,-,?,-,6.3µM,-
O=C(c1ccc2nc(N3CCCCC3)sc2c1)N1CCN(Cc2ccc3c(c2)OCO3)CC1,0,?,?,0,0,32µM
Cc1cc(C)n(-c2cccc(C(=O)NCC3Cc4cccc(-c5ccccn5)c4O3)c2)n1 (stereo not drawn),?,-,-,-,0,-
COc1ccc(/C=N/NC(=O)c2cc(O)c(O)c(O)c2)cc1Cn1cc([N+](=O)[O-])cn1,-,0,?,10µM,-,0
